Laboratory results as given in PubChem BioAssay (NCATS).
Records with an inconclusive call do not appear. A call without a number means that no potency is given here. A number with no mark means an inactive call. Calls of active or inactive are those of the source. The call rests on the fitted dose curve; in most records, active means well fitted inhibition curve with a large enough effect; inconclusive means small, poorly fitted or top-dose-only effect; inactive means no such curve, though single readings can be large or run the other way. Where a SMILES comes first, the peptide text is derived from it. [ ]: non-standard residue; d: D form. ξ: configuration not given here. ξLac(3-iPr) = CC(C)CC(O)C(=O)O; NMeV = CN[CH](C(=O)O)C(C)C; βAla = NCCC(=O)O

What was measured:
[1] = tested on: Zika virus NS2B-NS3 protease (unlinked complex); assay: Primary screen GU Rhodamine qHTS for Zika virus inhibitors: Unlinked NS2B-NS3 protease assay (AID 1347159); further: nearly all actives have a fitted effect of over 60% in size
Summary of the method: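 A qHTS format was used, with compound concentrations ranging up to 114 microM. Each compound was preincubated with 25 nM NS2B-NS3 protease, and the substrate was then added at 1.5 microM. Curves were fitted with a 4-parameter Hill model.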

[2] = tested on: Zika virus NS2B-NS3 protease (linked construct); assay: Primary screen NINDS Rhodamine qHTS for Zika virus inhibitors (AID 1347160); further: nearly all actives have a fitted effect of over 55% in size
Summary of the method: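 Kinetic fluorescence (Ex 480 nm, Em 540 nm) over 15 min with 1.5 microM Rhodamine110 peptide and 25 nM linked protease.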

SMILES: COC(=O)CCSCc1ccc(-c2onc(C)c2NC(=O)OC(C)c2ccccc2Cl)cc1 (stereo not drawn)
- Potency [1]: inactive
- Potency [2]: inactive

SMILES: CCCC(=O)O[C@@H]1[C@@H]2[C@@H](OC(C)=O)[C@]3(C)C(=O)[C@H]4[C@@H](OC(C)=O)C(C)(C)C[C@H]4[C@]3(C)C(=O)[C@@]2(OC(C)=O)C[C@@H]1C
- Potency [1]: inactive
- Potency [2]: inactive

SMILES: Cc1cc(N(C)C)ccc1-c1nc2ccc(-c3nc4ccc(N5CCN(C)CC5)cc4[nH]3)cc2[nH]1
- Potency [1]: inactive
- Potency [2]: inactive

SMILES: O=C(NCc1cccc(O)c1)Nc1nc(-c2ccncc2)cs1
- Potency [1]: inactive
- Potency [2]: inactive

SMILES: O=C(O[C@H]1[C@@H]2C[C@@H]3OC[C@](O)([C@@H]1Cl)[C@H]2C(O[C@@H]1O[C@H](CO)[C@@H](O)[C@H](O)[C@H]1O)O3)c1ccc(O)c(O)c1 (stereo partly drawn)
- Potency [1]: inactive
- Potency [2]: inactive

SMILES: COc1cc(/C=C/C(=O)O[C@H]2[C@H](O)[C@@H](CO)O[C@@]2(CO)O[C@H]2O[C@H](CO)[C@@H](O)[C@H](O)[C@H]2O)ccc1O
- Potency [1]: inactive
- Potency [2]: inactive

SMILES: CCCCNc1ncc2c(-c3ccc(F)cc3)nn(CC3CCC(N)CC3)c2n1 (stereo not drawn)
- Potency [1]: inactive
- Potency [2]: inactive

SMILES: O=[N+]([O-])c1cn2c(n1)OCC(OCc1ccc(OC(F)(F)F)cc1)C2 (stereo not drawn)
- Potency [1]: inactive
- Potency [2]: inactive

SMILES: C#CC[C@H](c1nc2cc(Cl)ccc2c(=O)n1Nc1ccccc1)N(CCCN)C(=O)c1cccc(Cl)c1F
- Potency [1]: inactive
- Potency [2]: inactive

SMILES: CC1(C)CC[C@]2(C(=O)O)CC[C@]3(C)C(=CCC4[C@@]5(C)CC[C@H](O[C@@H]6O[C@H](C(=O)O)[C@@H](O[C@@H]7OC[C@@H](O)[C@H](O)[C@H]7O)[C@H](O)[C@H]6O)C(C)(C)C5CC[C@]43C)C2C1O (stereo partly drawn)
- Potency [1]: inactive
- Potency [2]: inactive

SMILES: CC(C)=CCC[C@](C)(O[C@@H]1O[C@H](CO)[C@@H](O)[C@H](O)[C@H]1O)[C@H]1CC[C@]2(C)[C@@H]1[C@H](O)CC1[C@@]3(C)CC[C@H](O)C(C)(C)C3[C@@H](O[C@@H]3O[C@H](CO)[C@@H](O)[C@H](O)[C@H]3O[C@@H]3OC[C@@H](O)[C@H](O)[C@H]3O)C[C@]12C (stereo partly drawn)
- Potency [1]: inactive
- Potency [2]: inactive

SMILES: C=CC(C)(C)c1[nH]c2ccccc2c1C[C@@H]1NC(=O)[C@H](Cc2c[nH]c3ccccc23)NC1=O
- Potency [1]: inactive
- Potency [2]: inactive

SMILES: C[C@@H]1C(=O)O[C@H]2[C@@H](O)C34[C@H]5C[C@@H](C(C)(C)C)C36[C@@H](OC(=O)[C@@H]6O)O[C@@]4(C(=O)O5)[C@@]12O (stereo partly drawn)
- Potency [1]: inactive
- Potency [2]: inactive

SMILES: COc1c2c(c(CO)c3c1C(=O)OC3)OC1(C)CCC3(O)C(C)(C)OC(=O)CCC3(C)C1C2 (stereo not drawn)
- Potency [1]: inactive
- Potency [2]: inactive

SMILES: O=c1[nH]ccc2cc(OC3CCNCC3)ccc12
- Potency [1]: inactive
- Potency [2]: inactive

SMILES: Cc1cc(OCc2nnc(SC3CCCC3)n2-c2cccnc2)ccc1-c1ccc(S(C)(=O)=O)cc1
- Potency [1]: inactive
- Potency [2]: inactive

SMILES: Cc1nc(Nc2n[nH]c3c2CN(C(=O)NC(CN(C)C)c2ccccc2)C3(C)C)c2sccc2n1 (stereo not drawn)
- Potency [1]: inactive
- Potency [2]: inactive

SMILES: COc1cc2c(cc1OC)[C@@H]1[C@H](O)[C@@H](OC)C=C3CCN(C2)[C@H]31
- Potency [1]: inactive
- Potency [2]: inactive

SMILES: COc1ccc(-c2ccc(-c3cn(C(=O)N4CCCCC4c4ccccc4)nn3)cc2)cc1 (stereo not drawn)
- Potency [1]: inactive
- Potency [2]: inactive

SMILES: CC1(C)CC[C@]2(C(=O)O[C@@H]3O[C@H](CO[C@@H]4O[C@H](CO)[C@@H](O)[C@H](O)[C@H]4O[C@@H]4O[C@H](CO)[C@@H](O)[C@H](O)[C@H]4O)[C@@H](O)[C@H](O[C@@H]4O[C@H](CO)[C@@H](O)[C@H](O)[C@H]4O)[C@H]3O)CC[C@]3(C)C(=CCC4[C@@]5(C)CC[C@@H](O)[C@@](C)(C(=O)O[C@@H]6O[C@H](CO)[C@@H](O)[C@H](O)[C@H]6O)C5CC[C@]43C)[C@@H]2C1 (stereo partly drawn)
- activity change, negative = inhibition [1]: 14.6% [at 19.1 µM]
- outcome [2]: inactive [at 10.7 µM]

SMILES: Nc1ccc(-c2cccc3c(=O)cc(N4CCOCC4)oc23)cc1
- Potency [1]: inactive
- Potency [2]: inactive

SMILES: NCc1c[nH]c(=S)n1[C@@H]1CCc2c(F)cc(F)cc2C1
- Potency [1]: inactive
- Potency [2]: inactive

SMILES: Cn1nnc(-c2ccc(-c3ccc(N4C[C@H](CO)OC4=O)cc3F)cn2)n1
- Potency [1]: inactive
- Potency [2]: inactive

SMILES: CCN1CCN(Cc2ccc(NC(=O)c3ccc(C)c(/C=C/c4cnc5[nH]ccc5c4OC)c3)cc2C(F)(F)F)CC1
- Potency [1]: inactive
- Potency [2]: inactive

SMILES: COc1cc(/C=C/CO)cc(OC)c1O[C@@H]1O[C@H](CO[C@@H]2O[C@H](CO)[C@@H](O)[C@H](O)[C@H]2O)[C@@H](O)[C@H](O)[C@H]1O
- Potency [1]: inactive
- Potency [2]: inactive

SMILES: NCc1ccc(Nc2ncc(F)c(Nc3ccccc3)n2)cc1
- Potency [1]: inactive
- Potency [2]: inactive

SMILES: CCOc1ccc(NC(=S)N2CCC(C(O)(c3ccccc3)c3ccccc3)CC2)cc1
- Potency [1]: inactive
- Potency [2]: inactive

SMILES: Cc1nc2ccc(Oc3ccc(F)cc3)cc2c(=O)n1C[C@H]1CCCN(C(C)C)C1
- Potency [1]: inactive
- Potency [2]: inactive

SMILES: CC(=O)OC1C(O)C2C(C)C3=CC(=O)OC3(O)CC2C2(C)CCCC(C)(CO)C12 (stereo not drawn)
- Potency [1]: inactive
- Potency [2]: inactive

SMILES: COc1ccc(C2COc3cc(O)ccc3C2)c(O)c1 (stereo not drawn)
- Potency [1]: inactive
- Potency [2]: inactive

SMILES: CC(=O)OC1C[C@]2(C)C(O)CC(C)=C[C@H](OC(=O)c3ccc(O)cc3)C2[C@]1(O)C(C)C (stereo partly drawn)
- Potency [1]: inactive
- Potency [2]: inactive

SMILES: C/C=C(/COC(=O)/C(C)=C/C)C(=O)OC(CC)c1ccc(OC)c(OC)c1 (stereo not drawn)
- Potency [1]: inactive
- Potency [2]: inactive

SMILES: C[C@@H]1O[C@@H](O[C@H]2[C@H](O)[C@@H](O)[C@H](O[C@H]3[C@H](O[C@H]4CC[C@@]5(C)C(=CC[C@@H]6C5CC[C@]5(C)[C@@H]7[C@H](C[C@@H]65)O[C@]5(CC[C@@](C)(CO[C@@H]6O[C@H](CO)[C@@H](O)[C@H](O)[C@H]6O)O5)[C@H]7C)C4)O[C@H](CO)[C@@H](O)[C@@H]3O)O[C@@H]2CO)[C@H](O)[C@H](O)[C@H]1O (stereo partly drawn)
- Potency [1]: inactive
- Potency [2]: inactive

SMILES: COC(=O)C1(C)CCC2(C(=O)O)CCC3(C)C(=CCC4C5(C)CC(O)C(OC6OCC(O)C(O)C6O)C(C)(CO)C5CCC43C)C2C1 (stereo not drawn)
- Potency [1]: inactive
- Potency [2]: inactive

SMILES: C=CC[C@]12C[C@@H](OC)C(=O)C(OC)=C1O[C@@H](c1cc(OC)c3c(c1)OCO3)[C@@H]2C
- Potency [1]: inactive
- Potency [2]: inactive

SMILES: CC1C(=O)CC2C3CCC(C(=O)O)C12CC3(C)CO (stereo not drawn)
- Potency [1]: inactive
- Potency [2]: inactive

SMILES: CCN(Cc1cccnc1)C(=O)CN(c1ccc(OC)nc1)S(=O)(=O)c1ccccc1C
- Potency [1]: inactive
- Potency [2]: inactive

SMILES: Cc1ccc(NC(=O)c2ccc(CN3CC[C@H](N(C)C)C3)c(C(F)(F)F)c2)cc1Nc1nccc(-c2cncnc2)n1
- Potency [1]: inactive
- Potency [2]: inactive

SMILES: COc1cc(/C=C/C=O)cc(OC)c1O[C@@H]1O[C@H](CO)[C@@H](O)[C@H](O)[C@H]1O
- Potency [1]: inactive
- Potency [2]: inactive

SMILES: COc1cc2nc(N3CCC(N4CCCCC4)CC3)nc(NC3CCCCCC3)c2cc1OC
- Potency [1]: inactive
- Potency [2]: inactive

SMILES: C/C=C/C(O)C1OC(=O)CC1Nc1ccc(C(=O)O)cc1 (stereo not drawn)
- Potency [1]: inactive
- Potency [2]: inactive

SMILES: CCS(=O)(=O)N1CCN(c2ccc(Nc3ncc(C(N)=O)c(NC4CC4)n3)cc2)CC1
- Potency [1]: inactive
- Potency [2]: inactive

SMILES: C[C@H](C(=O)NC1CCCC1)N(C(=O)Cn1nnc(-c2ccc3c(c2)OCO3)n1)C1CCCCC1
- Potency [1]: inactive
- Potency [2]: inactive

SMILES: Cc1ccccc1-n1c([C@H](C)Nc2nc(N)nc3nc[nH]c23)nc2cccc(C)c2c1=O
- Potency [1]: inactive
- Potency [2]: inactive

SMILES: COc1c(Nc2ncc(Cl)c(N[C@H]3[C@@H](C(N)=O)[C@@H]4C=C[C@H]3C4)n2)ccc2c1CC[C@@H](N1CCOCC1)CC2
- Potency [1]: inactive
- Potency [2]: inactive

SMILES: CN1CCN(Cc2ccc(-c3cnc4[nH]cc(-c5ccc6[nH]ccc6c5)c4c3)cc2)CC1
- Potency [1]: inactive
- Potency [2]: inactive

SMILES: CCC1C(=O)N(C)c2cnc(Nc3ccc(C(=O)NC4CCC(N5CCN(CC6CC6)CC5)CC4)cc3OC)nc2N1C(C)C (stereo not drawn)
- Potency [1]: inactive
- Potency [2]: inactive

SMILES: O=C(O)Cc1cn(C2OCC(O)C(O)C2O[C@@H]2O[C@H](CO)[C@@H](O)[C@H](O)[C@H]2O)c2ccccc12 (stereo partly drawn)
- Potency [1]: inactive
- Potency [2]: inactive

SMILES: COc1cc(-c2ncn(/C=C\C(=O)OC(C)C)n2)cc(C(F)(F)F)c1
- Potency [1]: inactive
- Potency [2]: inactive

SMILES: O=C1C=CC2OC(c3ccccc3)C(O)C2O1 (stereo not drawn)
- Potency [1]: inactive
- Potency [2]: inactive

SMILES: CC(=O)NC1=NN(C(C)=O)C(C)(c2ccccc2)S1 (stereo not drawn)
- Potency [1]: inactive
- Potency [2]: inactive

SMILES: CCC(=O)O[C@H]1C(C)(C)[C@H]([C@@H](O)C(=O)OC)[C@]2(C)C(=O)[C@@]1(O)[C@H]1O[C@]13C1CC(=O)O[C@@H](c4ccoc4)[C@]1(C)CCC32 (stereo partly drawn)
- Potency [1]: inactive
- Potency [2]: inactive

SMILES: CN(C)c1nc(NC2CCC(NCCc3ccc(Br)cc3OC(F)(F)F)CC2)nc2ccccc12 (stereo not drawn)
- Potency [1]: inactive
- Potency [2]: inactive

SMILES: OC[C@@]1(O)CO[C@@H](OC[C@H]2O[C@@H](Oc3c[nH]c4ccccc34)[C@H](O)[C@@H](O)[C@@H]2O)[C@@H]1O
- Potency [1]: inactive
- Potency [2]: inactive

SMILES: CC(C)CC1OC(=O)C2CCCN2C(=O)CCNC(=O)C(Cc2ccccc2)NC(=O)C(C(C)C)N(C)C(=O)C(C(C)C)N(C)C1=O (stereo not drawn) (cyclo([ξLac(3-iPr)][NMeV][NMeV]F[βAla]P); configuration not given here)
- Potency [1]: inactive
- Potency [2]: inactive

SMILES: CC(C)=CCC/C(C)=C/CC/C(C)=C/COC1OC(COC2OCC(OC3OCC(O)C(O)C3O)C(O)C2O)C(O)C(OC2OC(C)C(OC3OC(C)C(OC4OCC(OC5OC(C)C(O)C(O)C5O)C(O)C4O)C(O)C3O)C(O)C2O)C1O (stereo not drawn)
- activity change, negative = inhibition [1]: 15.4% [at 19.1 µM]
- activity change, negative = inhibition [2]: -0.102% [at 10.7 µM]

SMILES: COc1c/c(=C2\C=c3ccccc3=N2)[nH]/c1=C\c1[nH]c(C)cc1C
- Potency [1]: inactive
- Potency [2]: inactive

SMILES: C=C(F)c1sc(CNCCCNc2cc(=O)c3ccccc3[nH]2)c(C)c1Br
- Potency [1]: inactive
- Potency [2]: inactive

SMILES: CS(=O)(=O)NCC1CCC(Nc2nc3c(s2)CCSc2ccccc2-3)CC1 (stereo not drawn)
- Potency [1]: inactive
- Potency [2]: inactive
